In the library only some 2.2% were active in any assay of this set; here they are far more common.
HepG2 tox = HepG2 cytotoxicity, counter-screen for TGF-b inhibitors; Potency, µM (doses to about 46.1 µM), without a hit: at the top dose activity change, negative = cytotoxicity, most hits filed as cytotoxic; HepG2 CAGA-GFP viability, ATP luminescence, 18 h; 410,000 compounds, 0.76% hits; also: potency is read from the fitted curve at half-maximal effect
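CellTiter-Glo luminescence gave cytotoxicity after 18 hours at 37 degrees C. The cells were HepG2 CAGA-GFP in 1% FBS DMEM, stimulated with 500 pg/mL TGF-beta after compound addition. %Activity was normalised to no-cell wells (complete cell-killing) and DMSO (no toxicity), and curves were fitted and classified.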
TGFb SMAD3 inh = TGF-b pathway inhibition | Potency, µM (titrated, usually from 46.1 µM), for the others: at the top dose activity, negative = inhibition, most hits filed as inhibitors | 410,000 compounds, 1.2% hits | HepG2 CAGA-GFP TGF-b/SMAD3 reporter, GFP fluorescence, 18 h; TGF-beta stimulated, 500 pg/mL final; also: potency is read from the fitted curve at half-maximal effect; % is scaled to controls: 0 for no effect and ±100 for the full control effect; nearly all actives have a fitted effect of over 65% in size
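Per well, imaged GFP fluorescence of HEPG2 CAGA-GFP cells gives the signal; cells get compound, then TGF-beta (500 pg/mL final), 18 h at 37 degrees C; %Activity versus -TGF-beta and +DMSO controls.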
mIDH1 inhibitor = inhibitors of human mutant IDH1 R132H; 390,000 compounds, 0.093% hits; AID 602179; O75874; Potency, µM (series often up to 76.6 µM), for inactives: at the top dose activity change, negative = inhibition, actives largely listed as inhibitors; IDH1-R132H enzyme, NADPH consumption, diaphorase/resazurin fluorescence; also: potency is read from the fitted curve at half-maximal effect; % is scaled to controls: 0 for no effect and ±100 for the full control effect; nearly all actives have a fitted effect of over 65% in size
Target sequence (O75874 whole entry R132H, stated change not applied): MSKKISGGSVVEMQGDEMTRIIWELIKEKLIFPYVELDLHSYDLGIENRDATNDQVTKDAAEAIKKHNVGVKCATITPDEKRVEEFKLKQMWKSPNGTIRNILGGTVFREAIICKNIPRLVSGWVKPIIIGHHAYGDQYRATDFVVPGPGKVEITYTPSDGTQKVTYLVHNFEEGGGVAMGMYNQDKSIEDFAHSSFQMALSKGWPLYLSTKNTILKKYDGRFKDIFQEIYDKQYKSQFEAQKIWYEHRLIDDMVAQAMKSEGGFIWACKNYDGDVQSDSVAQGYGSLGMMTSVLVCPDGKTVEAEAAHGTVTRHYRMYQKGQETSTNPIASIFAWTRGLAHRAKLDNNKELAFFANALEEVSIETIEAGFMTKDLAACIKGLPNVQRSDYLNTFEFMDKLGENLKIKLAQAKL
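IDH1-R132H (0.5 ug/mL) preincubated 30 min with compound, then NADPH (0.016 mM) and alpha-KG (2 mM) added; 80 min at RT, pH 7.5. Remaining NADPH coupled via diaphorase/resazurin to fluorescence (540/590 nm); concentration-response curves normalized to no-enzyme control.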
ATXN2 expr inh = inhibitors of ATXN2 expression | Potency, µM (titrated, usually from 57 µM), for inactives: at the top dose activity change, negative = inhibition, most hits filed as inhibitors | 360,000 compounds, 0.72% hits | HEK-293 ATXN2-luciferase reporter, luminescence, 24 h; also: potency is read from the fitted curve at half-maximal effect; % is scaled to controls: 0 for no effect and ±100 for the full control effect; nearly all actives have a fitted effect of over 55% in size
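ATXN2-luciferase reporter cells (luciferase flanked by upstream and downstream ATXN2 gene portions) were treated 24 h at 37 °C with compounds at up to 57 uM. SteadyGlo luminescence gave expression; GF-AFC fluorescence gave viability.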
LDHA block = inhibitors of human lactate dehydrogenase A | purified LDHA, NADH/diaphorase-resazurin fluorescence; hits give low values | activity change, % (values are at about 110 or 230 µM) | 480,000 compounds, 0.15% hits | AID 1347041; in the data active = activity change below about -30%; inconclusive = mostly about -25% to -30%;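 also: plate controls were DMSO wells for no effect and wells without enzyme for full effect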
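Remaining NADH was detected by diaphorase (0.133 mg/mL) converting 37 µM resazurin to fluorescent resorufin, read at 0 and 20 minutes. The preceding 5-minute room-temperature reaction used 2 nM LDHA, 0.2 mM sodium pyruvate and 0.06 mM NADH at pH 7.4.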
S2 tox = cell viability loss in ATXN counter-screen; S2 cells (HEK-293 line with an ATXN2-luciferase reporter) viability, CellTiter-Fluor protease fluorescence, 24 h; 400,000 compounds, 0.49% hits; Potency, µM (series often up to 56.7 µM), most hits filed as cytotoxic; also: potency is read from the fitted curve at half-maximal effect; nearly all actives have a fitted effect of over 40% in size
Active calls of the source: *; i = inactive; ? = inconclusive; / = no result shown; ! = a repeat was not active; [ ] = another dose, or the depositor's remark. Unless noted, calls follow the shape of the dose curve; as a rule, active = well fitted curve in the direction sought with a large enough effect; inconclusive = small, poorly fitted or top-dose-only effect, or another doubt; inactive = no such curve, though single readings can be large; an effect the other way counts as inactive or inconclusive.

SMILES	HepG2 tox	TGFb SMAD3 inh	mIDH1 inhibitor	ATXN2 expr inh	LDHA block	S2 tox
Brc1cccc(-c2nc(-c3ccccn3)no2)c1	/	/	/	/	1.5	/
CC(Oc1ccc(F)cc1)C(=O)N1CCC(c2nc3ccccc3s2)CC1 (configuration not stated)	12.6µM*	?	11.7%	?	-6.4	?
COc1ccc(/C=N/NC(=O)c2ccc(Cn3cc([N+](=O)[O-])cn3)o2)cc1O	3.8%	33.8%	0.8%	6.8%	-4.5	i
Cc1ccc(C)c(N2CCN(S(=O)(=O)c3ccc4[nH]c5c(c4c3)CCCC5)CC2)c1	-6.8%	12.6µM*	-1.8%	-13.7%	2.6	i
CN(C)CCCNCC(=O)Nc1ccccc1N1CCOCC1	-26.8%	2.0%	1.5%	2.6%	-32.4*	i
Cc1ccc(-c2nc3c(C)cc(Br)cn3c2Cc2cccc(F)c2)cc1	/	/	/	8.6%	2.9	i
CCn1cc([N+](=O)[O-])c(C(=O)N2N=C(c3cccc4ccccc34)CC2c2ccccc2O)n1 (configuration not stated)	-55.0%	12.6µM*	-4.3%	?	-3.8	?
Cc1cccc(S(=O)(=O)Nc2ccc(-c3nc4ccc(C)cc4s3)cc2)c1	-62.1%	12.6µM*	8.5%	85.3%	-3.9	i
Nc1ccc(SC(F)(F)F)cc1C(=O)c1ccccc1	-103.6%	12.6µM*	9.5%	-23.1%	5.5	i
O=C1[C@H](Cc2ccccc2)NCC=CC[C@@H](c2ccc(Cl)cc2)N1Cc1ccc(Cl)cc1	-90.7%	?	-19.6%[38.3 µM]	?	2.0	/
O=C(Oc1ccc(Br)cc1C(=O)/C=C/c1ccccc1F)c1ccco1	-47.0%	15.8µM*	5.6%	?	-0.9	?
CCOc1ccccc1OCCOCCN1CC(C)OC(C)C1 (configuration not stated)	4.0%	-19.9%	3.4%	-4.4%	-14.9	i
O=C1N/C(=C/c2ccc(N3CCOCC3)o2)C(=O)N1c1cccc(Cl)c1	-53.6%	10µM*	3.8%	-32.9%	1.4	i
Cc1[nH]c2ccccc2c1C(=O)CCl	-5.4%	?	2.4%	/	-0.5	11.2µM*
O=S(=O)(CCSc1nc2ccccc2o1)c1nc2ccccc2s1	-102.5%	?	8.8%	28.2µM*	1.3	/
Cc1cccc(N2CCN(C(=O)CS(=O)(=O)Cc3nc(-c4ccccc4F)oc3C)CC2C)c1 (configuration not stated)	-18.5%	-28.8%	-4.5%	3.1%	1.1	i
O=[N+]([O-])c1ccc(O)c2ncccc12	-31.3%	5.62µM*	13.3%	10µM*	6.6	12.6µM*!
Cc1cccc(C)c1NC(=O)CN1CCC(C(=O)N2CCCCCC2)CC1	/	/	/	/	14.4	/
COc1cc(/C=N/NC(=O)c2ccc(Cn3cc([N+](=O)[O-])cn3)o2)cc(Br)c1O	-82.4%	15.8µM*	3.5%	-2.6%	-2.1	i
COc1ccc(-n2sc3ccccc3c2=O)cc1	12.6µM*	20µM*	-5.5%	?	-18.4	/
Cc1cc(=O)oc2cc(Oc3ccc(S(=O)(=O)NC(C)C)cc3[N+](=O)[O-])ccc12	/	/	/	/	-0.6	/
Cc1ccc2cc(N)ccc2n1	12.0%	-1.2%	15.8%	-8.0%	27.8	i
COc1cccc(-c2nc(CS(=O)(=O)CC(=O)NCCc3ccc(Cl)cc3)c(C)o2)c1	-41.0%	11.2µM*	-22.1%	/	-10.6	/
CC(=O)c1ccc(NCC(=O)N2CCN(S(=O)(=O)c3ccccc3)CC2)cc1	-9.5%	-21.9%	-5.7%	/	-1.9	?
CN1CCN(S(=O)(=O)c2cccc(C(=O)Nc3sc4c(c3-c3nc5ccccc5[nH]3)CCCC4)c2)CC1	-5.2%	-15.6%	-1.2%	56.4%	0.2	i
SMILES	HepG2 tox	TGFb SMAD3 inh	mIDH1 inhibitor	ATXN2 expr inh	LDHA block	S2 tox
CC(C)(C)C1CCc2oc3ccc(NS(=O)(=O)c4cc(Cl)ccc4Cl)cc3c2C1 (configuration not stated)	-67.8%	?	11.6%	/	5.1	/
CCc1nnc(N/N=C/c2ccc(O)c(OC)c2)n1N	-103.7%	17.8µM*	8.9%	3.0%	15.0	i
Cc1ccc(SCC(=O)NC2CC3CCC(C2)N3C)cc1 (configuration not stated)	-4.1%	-3.8%	0.0%	10.0%	-11.3	i
CN(C(=O)COC(=O)c1cccc(NS(=O)(=O)c2ccc(F)c(F)c2)c1)C1CCS(=O)(=O)C1 (configuration not stated)	-2.5%	-14.9%	7.4%	/	-9.4	i
Oc1[nH]c2ccc(Br)cc2c1N=NC(=S)Nc1ccc(F)cc1	-65.3%	10µM*	2.4%	-30.3%	-6.5	?
Cc1ccc(C(=O)N/N=C\c2ccc([N+](=O)[O-])s2)cn1	-6.8%	-23.8%	0.7%	?	-4.5	i
COc1ccccc1CNc1nc2cc(-c3ccc(OC)c(OC)c3)sc2c(=O)n1C	3.8%	?	/	0.0%	-1.6	i
CCCCC(NC(=O)Cc1c(C)c2cc3c4c(oc3cc2oc1=O)CCCC4)C(=O)O (configuration not stated)	-6.0%	-9.2%	-2.2%	-8.6%	7.9	/
CCCn1c(SCC(=O)Nc2ccc(F)c(Cl)c2)nc(O)cc1=O	-4.6%	-2.0%	-5.4%	/	-8.0	i
CC(CCc1ccccc1)NC(=O)CSc1n[nH]c(-c2ccccc2)n1 (configuration not stated)	-34.0%	-41.8%	15.7%	/	1.4	/
C=CCn1nc([N+](=O)[O-])nc1Sc1cccc2cccnc12	5.62µM*	3.16µM*	9.1%	22.4µM*	6.5	/
C=CCN(C(=O)CCc1ccccc1OC)c1nc(-c2ccc(S(C)(=O)=O)cc2)cs1	4.47µM*	0.9%	-1.8%	6.1%	-4.6	i
CNc1nc(N/N=C/c2cc([N+](=O)[O-])ccc2F)nc(Nc2ccccc2)n1	-26.2%	-27.9%	0.3%	/	-0.8	?
COC1=C(Nc2ccc(OC)cc2)C(=O)c2ccccc2C1=O	-57.8%	15.8µM*	-1.6%	3.2%	15.3	?
CCCCOC(=O)c1ccc(NC(=O)C(=O)CC(=O)c2ccc(OC)cc2)cc1	-3.8%	-2.4%	-9.6%	-2.8%	8.3	i
Cc1cc(F)ccc1S(=O)(=O)Nc1ccc2oc3c(c2c1)CC(C)CC3 (configuration not stated)	-98.2%	?	-3.6%	?	-4.1	31.6µM*
Cc1ccc(C)c(-c2cn3ccccc3n2)c1	/	/	/	/	4.7	/
